Out of some 5,500 compounds screened, about 2,000 (36%) were called active. Another 18% or so got no clear call; they are omitted. Rule as the data show it: active = normalized growth mostly below about 0.91 (no sharp cut-off); inconclusive = no clear call, values can overlap the other calls; inactive = mostly above about 0.92. Some of the results follow.
Test: chemical genetic growth profiling, strain panel (AID 1159580);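 also: tested at 20 µM; growth read once vehicle control cultures reached saturation at 30 °C; 1 = growth at the plate median or of vehicle wells; lower values mean less growth of the strain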
Details: S. cerevisiae deletion strains, growth OD
[1] = locus YAL021C, strain ccr4, stronger effect = lower value
[2] = locus YAL026C, strain drs2, stronger effect = lower value
[3] = locus YAL030W, strain snc1, stronger effect = lower value
[4] = locus YBL061C, strain skt5, stronger effect = lower value
[5] = locus YBR009C, strain hhf1, stronger effect = lower value
[6] = locus YBR023C, strain chs3, stronger effect = lower value
[7] = locus YBR171W, strain sec66, stronger effect = lower value
[8] = locus YBR231C, strain swc5, stronger effect = lower value
[9] = locus YBR279W, strain paf1, stronger effect = lower value
[10] = locus YCL011C, strain gbp2, stronger effect = lower value
[11] = locus YCL016C, strain dcc1, stronger effect = lower value
[12] = locus YCL069W, strain vba3, stronger effect = lower value
[13] = locus YCR088W, strain abp1, stronger effect = lower value
[14] = locus YDL005C, strain med2, stronger effect = lower value
[15] = locus YDL040C, strain nat1, stronger effect = lower value
[16] = locus YDR001C, strain nth1, stronger effect = lower value
[17] = locus YDR069C, strain doa4, stronger effect = lower value
[18] = locus YDR137W, strain rgp1, stronger effect = lower value
[19] = locus YDR159W, strain sac3, stronger effect = lower value
[20] = locus YDR297W, strain sur2, stronger effect = lower value
[21] = locus YDR334W, strain swr1, stronger effect = lower value
[22] = locus YDR335W, strain msn5, stronger effect = lower value
[23] = locus YDR392W, strain spt3, stronger effect = lower value
[24] = locus YEL003W, strain gim4, stronger effect = lower value
[25] = locus YEL037C, strain rad23, stronger effect = lower value
[26] = locus YEL061C, strain CIN8 (second series), stronger effect = lower value
[27] = locus YER015W, strain faa2, stronger effect = lower value
[28] = locus YER016W, strain bim1, stronger effect = lower value
[29] = locus YER111C, strain swi4, stronger effect = lower value
[30] = locus YER155C, strain BEM2 (second series), stronger effect = lower value
[31] = locus YFR010W, strain ubp6, stronger effect = lower value
[32] = locus YGL167C, strain pmr1, stronger effect = lower value
[33] = locus YGL173C, strain kem1, stronger effect = lower value
[34] = locus YGL227W, strain vid30, stronger effect = lower value
[35] = locus YGL240W, strain doc1, stronger effect = lower value
[36] = locus YGL253W, strain hxk2, stronger effect = lower value
[37] = locus YHR013C, strain ard1, stronger effect = lower value
[38] = locus YHR027C, strain rpn1, stronger effect = lower value
[39] = locus YHR142W, strain chs7, stronger effect = lower value
[40] = locus YJL092W, strain hpr5, stronger effect = lower value
[41] = locus YJL095W, strain BCK1 (second series), stronger effect = lower value
[42] = locus YJL115W, strain asf1, stronger effect = lower value
[43] = locus YJL129C, strain trk1, stronger effect = lower value
[44] = locus YJL154C, strain vps35, stronger effect = lower value
[45] = locus YJL164C, strain tpk1, stronger effect = lower value
[46] = locus YJL166W, strain qcr8, stronger effect = lower value
[47] = locus YJL187C, strain SWE1, stronger effect = lower value
[48] = locus YKL160W, strain elf1, stronger effect = lower value
[49] = locus YKR026C, strain gcn3, stronger effect = lower value
[50] = locus YKR091W, strain srl3, stronger effect = lower value
[51] = locus YLL001W, strain dnm1, stronger effect = lower value
[52] = locus YLL026W, stronger effect = lower value
[53] = locus YLL041C, strain sdh2, stronger effect = lower value
[54] = locus YLR027C, strain aat2, stronger effect = lower value
[55] = locus YLR221C, strain rsa3, stronger effect = lower value
[56] = locus YLR258W, strain gsy2, stronger effect = lower value
[57] = locus YLR262C, strain YPT6 (second series), stronger effect = lower value
[58] = locus YLR320W, strain mms22, stronger effect = lower value
[59] = locus YLR342W, strain FKS1, stronger effect = lower value
[60] = locus YLR357W, strain rsc2, stronger effect = lower value
[61] = locus YLR370C, strain arc18, stronger effect = lower value
[62] = locus YLR384C, strain iki3, stronger effect = lower value
[63] = locus YML120C, strain ndi1, stronger effect = lower value
[64] = locus YMR058W, strain fet3, stronger effect = lower value
[65] = locus YMR125W, strain sto1, stronger effect = lower value
[66] = locus YMR129W, stronger effect = lower value
[67] = locus YMR205C, strain PFK2, stronger effect = lower value
[68] = locus YMR231W, strain pep5, stronger effect = lower value
[69] = locus YNL071W, strain lat1, stronger effect = lower value
[70] = locus YNL209W, strain ssb2, stronger effect = lower value
[71] = locus YNL248C, strain rpa49, stronger effect = lower value
[72] = locus YNL322C, strain KRE1 (second series), stronger effect = lower value
[73] = locus YNR049C, strain mso1, stronger effect = lower value
[74] = locus YOR001W, strain rrp6, stronger effect = lower value
[75] = locus YOR070C, strain gyp1, stronger effect = lower value
[76] = locus YOR080W, strain dia2, stronger effect = lower value
[77] = locus YOR083W, strain WHI5, stronger effect = lower value
[78] = locus YOR106W, strain vam3, stronger effect = lower value
[79] = locus YOR265W, strain rbl2, stronger effect = lower value
[80] = locus YOR270C, strain vph1, stronger effect = lower value
[81] = locus YOR290C, strain snf2, stronger effect = lower value
[82] = locus YPL051W, strain arl3, stronger effect = lower value
[83] = locus YPL078C, strain atp4, stronger effect = lower value
[84] = locus YPL106C, strain sse1, stronger effect = lower value
[85] = locus YPL240C, strain hsp82, stronger effect = lower value
[86] = locus YHR030C, strain SLT2, stronger effect = lower value
[87] = locus YHR079C, strain IRE1, stronger effect = lower value
[88] = locus YJL095W, strain BCK1, stronger effect = lower value
[89] = locus YJR066W, strain TOR1, stronger effect = lower value
[90] = locus YLR113W, strain HOG1, stronger effect = lower value
[91] = locus YNL183C, strain NPR1, stronger effect = lower value
[92] = locus YOR231W, strain MKK1, stronger effect = lower value
[93] = locus YPL256C, strain CLN2, stronger effect = lower value

Measured: normalized growth

COc1cc(-c2cc(=O)c3c(O)c(OC)c(OC)c(OC)c3o2)cc(OC)c1OC
inactive: [1] 1.01 | [2] 1.01 | [3] 1.01 | [4] 1.01 | [5] 1.01 | [6] 1.01 | [7] 1.01 | [8] 1.01 | [9] 0.998 | [10] 1.01 | [11] 1.01 | locus YCL061C, strain MRC1, stronger effect = lower value 1.03 | [12] 1.01 | [13] 1.01 | [14] 1.02 | [15] 1.01 | [16] 1.01 | [17] 1.02 | [18] 0.997 | [19] 1.03 | locus YDR195W, strain ref2 1.02 | [20] 1.01 | [21] 1.01 | [22] 1.03 | [23] 0.97 | [24] 1.01 | [25] 1.01 | [26] 1.01 | [27] 1.01 | [28] 1.02 | [29] 1 | [30] 1 | [31] 1.01 | [32] 1.02 | [33] 1.01 | [34] 1.01 | [35] 1.04 | [36] 1 | [37] 1 | [38] 1.01 | [39] 0.99 | [40] 1.02 | [41] 1.01 | [42] 1.01 | [43] 1 | [44] 1.01 | [45] 0.999 | [46] 1.01 | [47] 1.01 | [48] 1.01 | [49] 1.01 | [50] 1.01 | [51] 1.02 | [52] 1.01 | [53] 1.01 | [54] 1.01 | [55] 1 | [56] 1.01 | [57] 1.01 | [58] 1.02 | [59] 1.02 | [60] 0.994 | [61] 1.02 | [62] 1.01 | [63] 1 | [64] 1 | [65] 0.999 | [66] 1.01 | [67] 1.02 | [68] 1.01 | [69] 1 | [70] 1 | [71] 1 | [72] 1.02 | [73] 1.01 | [74] 0.999 | [75] 1 | [76] 1.01 | [77] 0.995 | [78] 1 | [79] 1.01 | [80] 0.99 | [81] 0.933 | [82] 1 | [83] 0.999 | [84] 1.03 | [85] 1.01

COc1ccc(-c2cc(=O)c3c(OC)c(OC)c(OC)c(OC)c3o2)cc1OC
inactive: [1] 1 | [2] 1 | [3] 0.999 | [4] 1 | [5] 1.02 | [6] 1.01 | [7] 1 | [8] 0.997 | [9] 0.998 | [10] 0.988 | [11] 0.993 | [12] 1.02 | [13] 0.996 | [14] 1 | [15] 0.999 | [16] 0.991 | [17] 1.01 | [18] 1.03 | [19] 0.96 | locus YDR195W, strain ref2 0.952 | [20] 0.986 | [21] 1.01 | [22] 1.02 | [23] 1.01 | [24] 1.01 | [25] 0.997 | [26] 0.999 | [27] 0.992 | [28] 0.993 | [29] 1 | [30] 0.996 | [31] 1.02 | [32] 1.01 | [33] 1.01 | [34] 0.985 | [35] 0.994 | [36] 0.994 | [37] 0.973 | [38] 1 | [86] 1.01 | [87] 1.01 | [39] 1.01 | [40] 0.996 | [41] 0.992 | [88] 0.963 | [42] 0.988 | [43] 1.01 | [44] 0.983 | [45] 1 | [46] 0.998 | [89] 0.976 | [48] 0.997 | [49] 0.997 | [50] 0.996 | [51] 0.996 | [52] 0.991 | [53] 0.991 | [54] 1 | [90] 0.941 | [55] 0.996 | [56] 1.01 | [57] 1.04 | [58] 1 | [59] 0.998 | [60] 0.957 | [61] 0.988 | [62] 0.981 | [63] 1.01 | [64] 0.995 | [65] 1 | [66] 0.994 | [67] 1.02 | [68] 1 | [69] 0.998 | [91] 0.926 | [70] 1 | [71] 0.995 | [72] 0.994 | [73] 1.01 | [74] 0.982 | [75] 0.988 | [76] 0.989 | [77] 1 | [78] 1.01 | [92] 1.02 | [79] 1.02 | [80] 1.07 | [81] 0.988 | [82] 0.974 | [83] 0.985 | [84] 0.962 | [85] 1 | [93] 0.991

COc1ccc(-c2cc(=O)c3c(O)c(OC)c(OC)c(OC)c3o2)cc1OC
inactive: [1] 0.997 | [2] 0.974 | [3] 0.995 | [4] 0.991 | [5] 0.965 | [6] 1 | [7] 0.994 | [8] 0.976 | [9] 0.995 | [10] 0.989 | [11] 0.996 | [12] 1.01 | [13] 0.997 | [14] 0.998 | [15] 1.02 | [16] 1 | [17] 0.972 | [19] 0.967 | locus YDR195W, strain ref2 1.03 | [20] 0.988 | [21] 1 | [22] 1 | [23] 0.867 | [24] 0.994 | [25] 0.997 | [26] 1.02 | [27] 0.989 | [28] 1.04 | [29] 0.987 | [30] 0.939 | [31] 0.997 | [32] 0.992 | [33] 0.991 | [34] 0.99 | [35] 0.983 | [36] 0.951 | [37] 1.01 | [38] 1 | [86] 0.961 | [87] 0.949 | [39] 0.953 | [40] 1 | [41] 0.992 | [88] 1.01 | [42] 0.996 | [43] 0.949 | [44] 0.998 | [45] 0.995 | [46] 0.974 | [47] 0.989 | [89] 0.914 | [48] 0.994 | [49] 0.995 | [50] 1.03 | [51] 0.984 | [52] 0.998 | [53] 1 | [54] 0.997 | [90] 1 | [55] 0.943 | [56] 1 | [57] 0.985 | [58] 0.975 | [59] 1 | [60] 0.972 | [61] 0.986 | [62] 0.974 | [63] 0.989 | [65] 1.01 | [66] 1.01 | [67] 1 | [68] 1 | [69] 0.994 | [91] 0.944 | [70] 0.998 | [71] 0.971 | [72] 1 | [73] 1.01 | [74] 0.94 | [75] 0.978 | [76] 0.999 | [77] 0.991 | [78] 0.954 | [92] 0.95 | [79] 0.993 | [80] 0.962 | [81] 0.994 | [82] 0.947 | [83] 0.979 | [84] 0.953 | [85] 1.03 | [93] 0.971
active: [18] 1.2 [resistant] | [64] 0.815

Reference: PubChem BioAssay AID1159580 (chemical genetic matrix, 2015)
